Measurements published in PubChem BioAssay (Tox21).
“And” between values parts separate entries of the source, which are not always exact repeats. Equal values may be shown once. Inconclusive results are not listed. A call without a number means that no potency is given here. The source made the active and inactive calls. Unless noted, the call rests on the fitted dose curve; in most records, active means well fitted curve in the direction sought with a large enough effect in the repeat runs; inconclusive means weak or mixed curves; inactive means no such curve, though single readings can be large; an effect the other way counts as inactive or inconclusive.

Assays:
[1] = qHTS assay to identify small molecule antagonists of the glucocorticoid receptor (GR) signaling pathway - cell viability counter screen (AID 720693); further: nearly all actives have a fitted effect of over 55% in size
[2] = qHTS assay for identifying genotoxic compounds that show differential cytotoxicity against isogenic chicken DT40 cell lines with known DNA damage response pathways - wild type cell line (AID 743012); further: nearly all actives have a fitted effect of over 60% in size; further: potency means the concentration at half of the fitted maximal effect
In short: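 Endpoint: CellTiter-Glo luminescence, 30 min RT. Cells: wild type DT40, 300/well. Exposure: compounds in DMSO, 40 h, 37 C/5% CO2, after ~0.5 h pre-incubation.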

[3] = qHTS assay for identifying genotoxic compounds that show differential cytotoxicity against isogenic chicken DT40 cell lines with known DNA damage response pathways - Rev3 mutant cell line (AID 743014); further: nearly all actives have a fitted effect of over 55% in size; further: potency means the concentration at half of the fitted maximal effect
[4] = qHTS assay for identifying genotoxic compounds that show differential cytotoxicity against isogenic chicken DT40 cell lines with known DNA damage response pathways - Rad54/Ku70 mutant cell line (AID 743015); further: nearly all actives have a fitted effect of over 60% in size; further: potency means the concentration at half of the fitted maximal effect
[5] = qHTS assay to identify small molecule antagonists of the androgen receptor (AR) signaling pathway - cell viability counter screen (AID 743033; further: nearly all actives have a fitted effect of over 45% in size)
[6] = qHTS assay to identify small molecule antagonists of the androgen receptor (AR) signaling pathway using the MDA cell line - cell viability counter screen (AID 743041; further: nearly all actives have a fitted effect of over 45% in size)
In short: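 In this qHTS counter assay, fluorescence intensity after CellTiter-Fluor addition indicated viability of MDA-kb2 AR-luc cells given compounds and R1881 for 16 h at 37C.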

[7] = qHTS assay to identify small molecule antagonists of the thyroid receptor (TR) signaling pathway - cell viability counter screen (AID 743064); further: nearly all actives have a fitted effect of over 50% in size
In short: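 Same-well viability check: GH3.TRE-Luc cells stimulated with 1 nM T3 alongside test compound for 23.5 h, followed by CellTiter-Fluor fluorescence.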

[8] = qHTS assay to identify small molecule antagonists of the thyroid receptor (TR) signaling pathway (AID 743065); further: nearly all actives have a fitted effect of over 55% in size; further: potency means the concentration at half of the fitted maximal effect
In short: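 GH3.TRE-Luc rat pituitary cells carrying two TR response elements driving luciferase were plated for 4 h, given compound plus 1 nM T3 (final), and incubated 23.5 h at 37 C. ONE-Glo luminescence measured reporter inhibition; CellTiter-Fluor fluorescence tracked cytotoxicity.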

[9] = system: thyroid hormone receptor (rat, GH3 cells); assay: qHTS assay to identify small molecule agonists of the thyroid receptor (TR) signaling pathway (AID 743066; calls by dose curve)
[10] = target: Estrogen receptor (Homo sapiens) (UniProt P03372); assay: qHTS assay to identify small molecule antagonists of the estrogen receptor alpha (ER-alpha) signaling pathway (AID 743069; active means well fitted curve in the direction sought with a large enough effect in the signal ratio in the repeat runs, not every such curve was filed as active; the % refers to the signal ratio)
Chain of Estrogen receptor (Homo sapiens) (P03372 whole entry, looked up): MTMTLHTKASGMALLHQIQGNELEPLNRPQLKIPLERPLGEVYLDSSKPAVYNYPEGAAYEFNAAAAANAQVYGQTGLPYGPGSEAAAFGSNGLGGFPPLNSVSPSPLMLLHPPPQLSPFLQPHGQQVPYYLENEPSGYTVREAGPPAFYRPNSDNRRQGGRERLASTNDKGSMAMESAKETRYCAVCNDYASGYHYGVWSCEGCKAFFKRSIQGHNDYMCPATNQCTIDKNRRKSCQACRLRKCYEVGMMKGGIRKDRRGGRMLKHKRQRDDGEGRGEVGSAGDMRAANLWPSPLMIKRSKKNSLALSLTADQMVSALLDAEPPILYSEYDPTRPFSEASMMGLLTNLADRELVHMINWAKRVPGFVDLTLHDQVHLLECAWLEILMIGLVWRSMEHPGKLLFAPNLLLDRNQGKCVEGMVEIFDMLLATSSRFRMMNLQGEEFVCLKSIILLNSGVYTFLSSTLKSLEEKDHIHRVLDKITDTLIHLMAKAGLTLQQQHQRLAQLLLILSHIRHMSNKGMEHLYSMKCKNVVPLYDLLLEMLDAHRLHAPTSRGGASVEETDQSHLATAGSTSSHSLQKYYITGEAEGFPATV
In short: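 A 17beta-estradiol challenge was applied right after compound transfer to ER-alpha-UAS-bla HEK293 cells previously kept in charcoal-stripped serum. Plates stood 18 hr at 37C and 5% CO2; fluorescence was read following 2 hr FRET substrate loading at room temperature.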

[11] = qHTS assay to identify small molecule antagonists of the estrogen receptor alpha (ER-alpha) signaling pathway - cell viability counter screen (AID 743074; calls by dose curve;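 further: HEK293 cells carrying ER-alpha-UAS-bla reporter stimulated with 17beta-estradiol; nearly all actives have a fitted effect of over 45% in size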)
[12] = target: Estrogen receptor (Homo sapiens) (UniProt P03372); assay: qHTS assay to identify small molecule agonists of the estrogen receptor alpha (ER-alpha) signaling pathway (AID 743075; calls by dose curve;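 further: HEK293 GripTite cells with ER-alpha and UAS-driven beta-lactamase reporter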)
[13] = target: Estrogen receptor (Homo sapiens) (UniProt P03372); assay: qHTS assay to identify small molecule agonists of the estrogen receptor alpha (ER-alpha) signaling pathway using the BG1 cell line (AID 743079); further: nearly all actives have a fitted effect of over 20% in size; further: potency means the concentration at half of the fitted maximal effect
[14] = qHTS assay to identify small molecule antagonists of the estrogen receptor alpha (ER-alpha) signaling pathway using the BG1 cell line (AID 743080; calls by dose curve;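 further: BG1 cells stimulated with 17beta-estradiol alongside compound; series mostly up to about 70 µM; nearly all actives have a fitted effect of over 25% in size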)
In short: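 BG1-Luc-4E2 cells (endogenous full-length ER-alpha, 4xERE luciferase) hormone-starved 5 days in charcoal-stripped FBS, plated 4,000/well for 24 h, then compound plus 17beta-estradiol for 21.5 h at 37 C; ONE-Glo luminescence read.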

[15] = qHTS assay to identify small molecule antagonists of the estrogen receptor alpha (ER-alpha) signaling pathway using the BG1 cell line - cell viability counter screen (AID 743081);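 further: compound given together with 17beta-estradiol as the ER stimulus; series mostly up to about 70 µM; nearly all actives have a fitted effect of over 45% in size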
[16] = target: Aromatase (Homo sapiens) (UniProt P11511); assay: qHTS assay to identify aromatase inhibitors (AID 743083); further: series mostly up to about 70 µM; nearly all actives have a fitted effect of over 55% in size
Chain of Aromatase (Homo sapiens) (P11511 whole entry, looked up): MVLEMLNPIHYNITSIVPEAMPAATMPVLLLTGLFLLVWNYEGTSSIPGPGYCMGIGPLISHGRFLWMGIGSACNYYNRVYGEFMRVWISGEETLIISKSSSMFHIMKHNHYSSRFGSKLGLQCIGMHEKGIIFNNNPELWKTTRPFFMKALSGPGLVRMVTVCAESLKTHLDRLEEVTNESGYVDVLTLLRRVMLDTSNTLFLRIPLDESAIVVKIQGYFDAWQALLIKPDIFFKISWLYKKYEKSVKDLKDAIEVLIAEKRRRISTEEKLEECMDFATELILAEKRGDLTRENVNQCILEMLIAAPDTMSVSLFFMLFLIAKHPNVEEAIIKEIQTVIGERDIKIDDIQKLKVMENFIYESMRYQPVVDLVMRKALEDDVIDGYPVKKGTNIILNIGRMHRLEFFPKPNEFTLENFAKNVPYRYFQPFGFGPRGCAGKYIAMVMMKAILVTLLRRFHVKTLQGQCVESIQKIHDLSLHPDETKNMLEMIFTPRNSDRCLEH

[17] = target: Androgen receptor (Homo sapiens) (UniProt P10275); assay: qHTS assay to identify small molecule antagonists of the androgen receptor (AR) signaling pathway (AID 743035; active means well fitted inhibition curve with a large enough effect in the signal ratio in the repeat runs, not every such curve was filed as active; the % refers to the signal ratio)
Chain of Androgen receptor (Homo sapiens) (P10275 whole entry, looked up): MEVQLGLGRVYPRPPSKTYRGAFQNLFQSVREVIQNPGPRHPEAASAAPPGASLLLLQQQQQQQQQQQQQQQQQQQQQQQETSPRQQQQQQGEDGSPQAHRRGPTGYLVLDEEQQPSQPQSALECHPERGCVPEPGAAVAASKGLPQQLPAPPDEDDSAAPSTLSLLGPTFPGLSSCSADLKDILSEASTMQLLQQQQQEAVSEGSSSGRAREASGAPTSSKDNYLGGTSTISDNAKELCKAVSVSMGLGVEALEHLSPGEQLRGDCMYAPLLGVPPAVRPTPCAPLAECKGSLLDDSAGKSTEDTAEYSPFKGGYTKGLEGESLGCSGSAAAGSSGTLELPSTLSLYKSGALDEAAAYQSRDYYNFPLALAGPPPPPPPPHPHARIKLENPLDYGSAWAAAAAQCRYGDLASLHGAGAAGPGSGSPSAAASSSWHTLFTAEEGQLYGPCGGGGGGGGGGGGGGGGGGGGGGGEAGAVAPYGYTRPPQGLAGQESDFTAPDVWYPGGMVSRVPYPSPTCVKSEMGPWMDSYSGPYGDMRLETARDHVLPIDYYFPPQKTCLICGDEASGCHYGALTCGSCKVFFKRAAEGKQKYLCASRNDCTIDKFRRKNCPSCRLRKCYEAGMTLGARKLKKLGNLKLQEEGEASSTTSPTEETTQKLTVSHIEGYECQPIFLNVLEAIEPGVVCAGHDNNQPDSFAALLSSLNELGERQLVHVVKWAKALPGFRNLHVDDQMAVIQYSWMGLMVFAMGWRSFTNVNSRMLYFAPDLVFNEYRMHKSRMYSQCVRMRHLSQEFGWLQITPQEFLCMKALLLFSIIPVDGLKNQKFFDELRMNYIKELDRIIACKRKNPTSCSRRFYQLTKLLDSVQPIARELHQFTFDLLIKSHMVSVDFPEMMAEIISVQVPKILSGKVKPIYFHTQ
In short: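 R1881 agonist challenge of a HEK293 UAS-beta-lactamase AR reporter line in the presence of compound (16 h, 37C); signal taken as FRET fluorescence after 2 h with LiveBLAzer B/G substrate at room temperature.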

[18] = target: Androgen receptor (Homo sapiens) (UniProt P10275); assay: qHTS assay to identify small molecule agonists of the androgen receptor (AR) signaling pathway (AID 743036; active means well fitted activation curve with a large enough effect in the signal ratio in the repeat runs, with a control signal flat, not every such curve was filed as active; the % refers to the signal ratio)
In short: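 Agonist activity was scored by beta-lactamase reporter fluorescence in stably transfected HEK293 cells exposed to compounds for 16 h at 37C and 5% CO2. Substrate loading took 2 h at room temperature.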

[19] = target: Androgen receptor (Homo sapiens) (UniProt P10275); assay: qHTS assay to identify small molecule agonists of the androgen receptor (AR) signaling pathway using the MDA cell line (AID 743040; further: nearly all actives have a fitted effect of over 20% in size)
In short: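 Cell-based luciferase reporter: MDA-kb2, MMTV promoter (AR + GR response elements). 16 h compound exposure at 37C; ONE-Glo, 30 min RT, luminescence.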

[20] = target: Androgen receptor (Homo sapiens) (UniProt P10275); assay: qHTS assay to identify small molecule antagonists of the androgen receptor (AR) signaling pathway using the MDA cell line (AID 743042; further: nearly all actives have a fitted effect of over 55% in size; further: potency means the concentration at half of the fitted maximal effect)
In short: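 MDA-kb2 cells (human breast carcinoma, stably carrying an MMTV-luciferase reporter responsive to AR and GR) were plated at 3,000 cells/well and preincubated 5 hr at 37C, then given compound plus R1881 agonist for 16 h. ONE-Glo luminescence was read.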

Structure (SMILES)	outcome [1]	Potency [2]	Potency [3]	Potency [4]	Potency [5]	Potency [6]	Potency [7]	Potency [8]	outcome [9]	outcome [10]	outcome [11]	Potency [12]	Potency [13]	outcome [14]	Potency [15]	Potency [16]	outcome [17]	outcome [18]	Potency [19]	Potency [20]
CC(C)CCCC(C)N (configuration not stated)	inactive	inactive	inactive	inactive	inactive	inactive	inactive	inactive	inactive	inactive	inactive	inactive	21.1 µM (active)	inactive	inactive	inactive	–	–	–	–
Cc1cc(O)cc2c1O[C@](C)(CCC[C@H](C)CCC[C@H](C)CCCC(C)C)CC2	inactive	inactive	inactive	inactive	inactive	inactive	inactive	inactive	inactive	inactive	inactive	inactive	inactive	inactive	inactive	inactive	–	–	–	–
OCCCC1CCCCC1	inactive	inactive	inactive	inactive	inactive	inactive	inactive	inactive	inactive	inactive	inactive	inactive	inactive	inactive	inactive	inactive	–	–	–	–
CCc1nccnc1CC	inactive	inactive	inactive	inactive	inactive	inactive	inactive	inactive	inactive	inactive	inactive	inactive	–	inactive	inactive	inactive	–	–	–	–
ClC(Cl)(Br)Br	inactive	inactive	inactive	inactive	inactive	inactive	inactive	–	inactive	inactive	inactive	inactive	inactive	inactive	inactive	inactive	inactive	inactive	inactive	inactive
C=C(C)C(=O)OCCCCCCCC(C)C	inactive	inactive	inactive	inactive	inactive	inactive	inactive	inactive	inactive	inactive	inactive	inactive	inactive	inactive	inactive	inactive	inactive	inactive	inactive	inactive
CC/C=C\CCOC(C)=O	inactive	inactive	inactive	inactive	inactive	inactive	inactive	inactive	inactive	inactive	inactive	inactive	inactive	inactive	inactive	inactive	–	–	–	–
NC(=O)Nc1ccccc1	inactive	inactive	inactive	inactive	inactive	inactive	inactive	inactive	inactive	inactive	inactive	inactive	inactive	inactive	inactive	inactive	–	–	–	–
CN1C(=O)N(C)C(O)C1O (configuration not stated)	inactive	inactive	inactive	inactive	inactive	inactive	inactive	inactive	inactive	inactive	inactive	inactive	inactive	inactive	inactive	inactive	–	–	–	–
CC(C)(c1ccc(O)cc1)c1ccc(O)cc1	inactive	27.3 µM (active)	67.8 µM (active) and 50.4 µM (active)	49.2 µM (active)	inactive	inactive	–	61.1 µM (active)	inactive	–	inactive	–	–	inactive	inactive	inactive	–	inactive	inactive	59.2 µM (active)
O=Cc1cccc([N+](=O)[O-])c1	inactive	inactive	inactive	inactive	inactive	inactive	inactive	inactive	inactive	inactive	–	inactive	inactive	inactive	inactive	inactive	–	–	–	–
CO[Si](CCCOCC1CO1)(OC)OC (configuration not stated)	inactive	inactive	38.6 µM (active)	inactive	inactive	inactive	inactive	inactive	inactive	inactive	inactive	inactive	inactive	inactive	inactive	inactive	–	–	–	–
O=C(O)c1ccccc1OP(=O)(O)O	inactive	inactive	inactive	inactive	inactive	inactive	inactive	inactive	inactive	inactive	inactive	inactive	inactive	inactive	inactive	inactive	–	–	–	–
C=C[Si](OC(=C)C)(OC(=C)C)OC(=C)C	inactive	inactive	inactive	inactive	inactive	inactive	inactive	inactive	inactive	inactive	inactive	inactive	–	inactive	inactive	inactive	–	–	–	–
CC(C[N+](C)(C)C)OC(N)=O (configuration not stated)	inactive	inactive	inactive	inactive	inactive	inactive	inactive	inactive	inactive	inactive	inactive	inactive	inactive	inactive	inactive	inactive	–	–	–	–
OC1CCCCC1c1ccccc1 (configuration not stated)	inactive	inactive	inactive	inactive	inactive	inactive	inactive	–	inactive	inactive	inactive	inactive	inactive	inactive	inactive	inactive	–	inactive	inactive	inactive
CC(C)(C)NCCNC(C)(C)C	inactive	inactive	inactive	inactive	inactive	inactive	inactive	inactive	inactive	inactive	inactive	inactive	inactive	inactive	inactive	inactive	–	–	–	–
